An excerpt weighted towards active compounds, which were near 4.9% of everything screened.
TIM10 inh: growth inhibitors of isogenic TIM10 control yeast, primary screen, counter-screen for tim10-1 yeast inhibitor project, luminescence, uHTS | S. cerevisiae TIM10 strain growth, BacTiter-Glo luminescence, 24 h | inhibition, % at 10 µM | 330,000 tested, 1.4% active;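 active means inhibition of 40% or more at the single tested concentration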;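 further: wild-type TIM10 isogenic control strain grown at permissive 25 °C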
SKKanGAS inh: S. pyogenes SKKanGAS growth inhibitors in kanamycin, primary screen, streptokinase expression inhibitor project, SKKanGAS strain, BacTiter-Glo luminescence | inhibition, % at 7.5 µM | 6 h | 300,000 tested, 1.3% active;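 active means mean replicate score, as percent of positive control median, at least 50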;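 further: strain carries kanamycin resistance gene driven by streptokinase promoter and grows in 40 µg/ml kanamycin; loss of luminescence reflects streptokinase promoter inhibition or plain growth inhibition; 0% = median of DMSO wells and 100% = positive control at its reference dose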
tim10-1 inh: growth inhibitors of tim10-1 mutant yeast, primary screen, luminescence, uHTS. S. cerevisiae tim10-1 ts strain growth, BacTiter-Glo, 24 h. inhibition, % at 20 µM. 330,000 tested, 2.2% active. AID 463190, 2010;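 active means inhibition of at least 40%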;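 further: mutant grown at 25 °C; 0% = DMSO wells with yeast and 100% = wells holding no yeast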
tim23-1 inh: growth inhibitors of tim23-1 mutant yeast, primary screen, luminescence, uHTS; S. cerevisiae tim23-1 growth, BacTiter-Glo luminescence, 24 h; inhibition, % at 20 µM; 330,000 tested, 1.3% active; AID 463212, 2010;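 active means growth inhibition of the mutant yeast at or above 50%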;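 further: temperature-sensitive mutant grown at 25 °C; plate controls were DMSO-treated mutant yeast for no effect and medium wells lacking yeast for full effect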
NLRP3 yeast inh: NALP3 inflammasome inhibitors in reconstituted yeast, primary screen, luminescence, uHTS | AID 2825, 2010 | Yeast reconstituted NLRP3/ASC/caspase-1, beta-gal luminescence, 24 h | 330,000 tested, 0.39% active | inhibition, % at 10 µM;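 active means inhibition of 50% or more; inactive means inhibition below 50%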;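 further: plate controls were induced DMSO wells for no effect and uninduced yeast grown without galactose for full effect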
NALP1 yeast inh: NALP1 inflammasome inhibitors in reconstituted yeast, colorimetric, S. cerevisiae, triplicate retest. S. cerevisiae NALP1/ASC/caspase-1 growth, X-gal OD620, 72 h. inhibition, % at 10 µM. 280,000 tested, 0.61% active; in the data active means inhibition mostly above about 24%, no sharp cut-off; inactive means mostly below about 32%
tim10-1 confirm: growth inhibitors of tim10-1 mutant yeast, confirmation, single concentration, luminescence, S. cerevisiae | shares compounds with tim10-1 inh | S. cerevisiae tim10-1 ts strain growth, BacTiter-Glo, 24 h | inhibition, % at 20 µM | 7,400 tested, 56% active | AID 463213, 2010;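 active means inhibition of yeast growth at or above a set limit in either of two repeat tests at 20 µM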;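 further: tim10-1 mutant grown at permissive 25 °C to find synthetic lethal compounds; 0% = DMSO yeast wells and 100% = medium wells without yeast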
* marks the source's active call; other numbers are inactive results; x = no result shown.

SMILES | TIM10 inh | SKKanGAS inh | tim10-1 inh | tim23-1 inh | NLRP3 yeast inh | NALP1 yeast inh | tim10-1 confirm
CCC(=O)Nc1ccc(C(=O)c2ccccc2)cc1 | 17 | -4 | 23 | 20 | 20 | 14 | x
Cc1ccccc1Nc1c(-c2ccc(N3CCOCC3)cc2)nc2ncccn12 | 8 | -14 | 12 | 25 | 13 | 3 | x
O=C(CCNS(=O)(=O)c1ccc(OC(F)(F)F)cc1)NCCc1c[nH]c2ccccc12 | -1 | x | 1 | 6 | 6 | x | x
N#Cc1ccc(C(=O)N(Cc2ccco2)c2c(N)n(Cc3ccccc3)c(=O)[nH]c2=O)cc1 | 10 | x | 13 | 39 | 9 | x | x
COc1cc(C(=O)N2CCN(Cc3ccccc3C(F)(F)F)CC2)cc(OC)c1OC | 24 | -4 | 43* | 27 | -2 | -3 | 24
C=C(C)CSc1nncn1/N=C/c1ccc(OC)cc1 | 19 | -13 | 43* | 28 | -1 | 17 | 32*
COc1ccc(/C=C(\NC(=O)c2ccccc2)C(=O)N/N=C/c2sccc2C)cc1 | 19 | -10 | 51* | -1 | 13 | 20 | 2
N/C(=N\OC(=O)c1cccc(Cl)c1)c1ccccn1 | 33 | -12 | 45* | 47 | 8 | 32 | 33*
CCOc1ccc(N(CC(=O)N/N=C/c2ccccn2)S(=O)(=O)c2ccc(Cl)cc2)cc1 | 4 | x | 26 | 23 | 2 | 16 | x
Cc1ccccc1C(=O)N1CCN(c2ccc(NC(=O)c3ccc4c(c3)OCO4)cc2)CC1 | 11 | 9 | 44* | 29 | 4 | 2 | 29*
Cc1csc2c(N(C)CCO)ncnc12 | -11 | -1 | -5 | -5 | 2 | 34 | x
CCc1nc(SCC(=O)Nc2cc(C)ccc2OC)c2c(C)c(C)sc2n1 | -8 | 0 | 10 | 20 | 24 | 9 | x
COC1=C(Nc2ccc(OC)cc2)C(=O)c2ccccc2C1=O | 1 | -1 | 40* | 40 | 20 | 42 | 19
COc1ccc(NS(=O)(=O)c2cc(-c3cnc(C4CC4)o3)ccc2C)cc1 | -1 | -3 | 44* | 38 | 1 | 26 | -8
Cc1cc(C)nc(SCC(=O)NNS(=O)(=O)c2ccc(C#N)cc2)n1 | -1 | x | -6 | 11 | 6 | x | x
Cc1ccccc1-c1n[nH]c(=S)n1Cc1ccccc1 | 26 | -5 | 40* | 5 | 2 | -18 | 16
CCOC(=O)N1CCN(C(=O)c2ccc(OC)cc2)CC1 | 15 | 2 | 8 | -5 | -4 | 0 | x
COc1cc(O)c2c(=O)cc(-c3ccccc3)oc2c1 | -3 | -8 | -12 | 16 | 28 | -13 | x
Cc1ccc(C(=O)O)cc1NC(=O)CSc1nnc(-c2ccccc2F)n1C1CCCCC1 | 7 | x | 12 | 15 | 1 | x | x
C(#Cc1c(-c2ccsc2)sc2ccccc12)c1ccsc1 | 20 | x | 23 | 36 | 8 | x | x
N/C(=N\OC(=O)CCC1CCCC1)c1cccnc1 | 9 | 4 | 38 | 23 | 2 | 17 | x
CCCSc1nnc(CSc2nc3ccccc3s2)n1-c1ccccc1 | 22 | -17 | 44* | 29 | 8 | -1 | 33*
CC1CCN(C(=S)c2cn(Cc3cccc(F)c3)c3ccccc23)CC1 | 34 | 1 | 41* | 11 | 5 | 14 | 20
Cc1ccc(OCC(=O)NNC(=O)C2CSC3(C)CCC(=O)N23)cc1 (stereo not given) | 6 | -8 | 8 | 10 | 0 | x | x
COc1ccc(-c2cc(=O)c3ccccc3[nH]2)cc1 | 17 | 1 | 5 | 13 | 0 | 15 | x
Cc1occc1C(=O)N/N=C/C=C/c1ccccc1 | -27 | -7 | -25 | 27 | 5 | -16 | x
